# WT yeast gro inh = growth inhibition of WT yeast, mitochondrial fusion screen; mitochondrial fusion phenotypic screen, WT strain; hit rate 2.1% among 190,000; inhibition, % at 10 µM; in the data active = inhibition above about 58%; tested in S. cerevisiae
# ROMK mod = human ROMK K+ channel modulation, primary screen. Tet-inducible ROMK, thallium flux fluorescence; actives lie on both sides. B-score at 10 µM. hit rate 2% among 130,000. AID 1918;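 active = signal ratio slope over the read window, or its plate-corrected B-score, at least 3 SD from the plate mean, either direction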;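 also: B-score of the F/F0 ratio slope over 7 to 12 s after thallium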
# Insulin prom inh = TRM-6 insulin promoter activity inhibition | TRM-6 cells (human fetal islet line), insulin promoter-eGFP reporter, imaging; reporter expression induced with tamoxifen | inhibition, % at 2 µM | hit rate 0.9% among 130,000;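 active = inhibition above the mean plus 3 SD, with well images judged a real hit on visual review, cut at about 60% in these data, passing the limit was not always enough; inconclusive = inhibition over the cutoff but images rejected on review; inactive = inhibition not above the cutoff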
# Insulin prom up = MIN6 insulin promoter up-regulation; MIN6 insulin promoter-GFP reporter, high-content imaging; stronger effect = higher value; z-score at 5 µM; hit rate 0.3% among 190,000; AID 1625;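 active = z-score above 3 at 5 µM with at least 500 cells counted in the well; inconclusive = wells under 500 cells, flagged as cytotoxic or low count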
# L major viab = Leishmania major promastigote growth inhibition. Leishmania major promastigotes, resazurin fluorescence viability. inhibition, % at 10 µM. hit rate 9% among 200,000. AID 1063; in the data active = inhibition above about 50%;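 also: promastigotes grown with compound for 44 hours at 28 °C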
# KCC2 mod = KCC2 (human) Cl- transport modulation | B-score of Tl+ flux slope (higher = more flux/activation; lower = inhibition) at 10 µM | KCC2 cells, thallium flux FluoZin-2 fluorescence | Q9H2X9 | hit rate 2.2% among 190,000;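 active = thallium flux slope and its plate-corrected score both differing from the plate sample mean at a set confidence after two filtering rounds, in either direction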;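 also: slope of fluorescence scaled to starting intensity during 10 to 20 s after thallium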
# Target sequence (Q9H2X9 whole entry, looked up): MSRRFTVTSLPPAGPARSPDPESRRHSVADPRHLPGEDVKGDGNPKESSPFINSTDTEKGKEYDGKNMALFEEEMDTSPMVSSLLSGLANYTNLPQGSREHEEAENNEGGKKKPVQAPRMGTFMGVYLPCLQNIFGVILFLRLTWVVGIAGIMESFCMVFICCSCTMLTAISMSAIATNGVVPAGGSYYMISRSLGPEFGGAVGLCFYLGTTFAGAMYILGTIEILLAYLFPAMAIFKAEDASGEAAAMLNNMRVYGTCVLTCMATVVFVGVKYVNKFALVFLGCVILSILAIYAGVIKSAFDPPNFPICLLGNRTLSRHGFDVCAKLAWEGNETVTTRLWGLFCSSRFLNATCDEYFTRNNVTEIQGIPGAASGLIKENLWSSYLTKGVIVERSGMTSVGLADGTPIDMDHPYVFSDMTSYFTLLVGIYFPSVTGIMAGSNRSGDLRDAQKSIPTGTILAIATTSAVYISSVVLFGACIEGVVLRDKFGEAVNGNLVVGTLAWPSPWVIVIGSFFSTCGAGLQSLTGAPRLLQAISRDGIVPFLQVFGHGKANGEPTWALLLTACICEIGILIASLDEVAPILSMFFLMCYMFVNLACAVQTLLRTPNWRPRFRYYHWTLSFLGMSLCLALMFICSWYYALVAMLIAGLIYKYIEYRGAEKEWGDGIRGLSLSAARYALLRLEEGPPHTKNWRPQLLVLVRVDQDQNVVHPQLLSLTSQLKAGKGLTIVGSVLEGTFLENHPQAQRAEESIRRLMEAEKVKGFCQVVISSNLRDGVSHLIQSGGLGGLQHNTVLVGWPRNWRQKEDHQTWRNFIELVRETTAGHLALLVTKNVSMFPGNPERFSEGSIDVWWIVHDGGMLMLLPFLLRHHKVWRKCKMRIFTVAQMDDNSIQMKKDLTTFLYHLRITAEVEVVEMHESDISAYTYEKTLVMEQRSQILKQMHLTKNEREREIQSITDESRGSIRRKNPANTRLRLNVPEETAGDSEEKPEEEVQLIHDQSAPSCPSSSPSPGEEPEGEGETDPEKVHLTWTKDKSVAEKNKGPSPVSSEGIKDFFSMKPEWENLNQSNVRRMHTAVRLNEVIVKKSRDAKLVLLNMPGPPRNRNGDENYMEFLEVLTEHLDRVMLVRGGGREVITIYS
# Starred values were filed as active, the others as inactive; i = inactive; ? = inconclusive; . = no result given. The list is not random: actives were taken first. Their share in the collection is about 12%.
SMILES,WT yeast gro inh,ROMK mod,Insulin prom inh,Insulin prom up,L major viab,KCC2 mod
O=C(OCC(=O)N1CCN(C(=O)c2ccco2)CC1)c1ccccc1OCc1ccccc1,8.6,-0.172,-26.7,11.8*,-7.9,.
C=C(C)CNC(=S)N1CCNC(=O)C1CC(=O)OC (stereo not drawn),-4.6,0.0167,6.9,0.25,78.1*,1.66
CCOCCCn1c(=N)c(C(=O)NCCN2CCOCC2)cc2c(=O)n3cccc(C)c3nc21,-14.5,-1.6,.,.,61.0*,.
COc1cccc(C2C3=C(CCCC3=O)NC3=C2C(=O)c2ccccc23)c1 (stereo not drawn),16.9,0.424,19.1,-0.1,12.8,-0.347
NC(=O)c1ccsc1NC(=O)c1ccc(S(=O)(=O)N2CCCc3ccccc32)cc1,37.4,-0.529,-119.5,0.37,99.5*,1.11
CC1=NN(c2ccc(C(=O)O)c(N)c2)C(=O)C1,-6.9,0.65,25.0,0.08,1.2,-0.613
OC(COCc1cccs1)CN1CCN(c2ccccn2)CC1 (stereo not drawn),1.1,.,-90.9,-1.77,-3.9,-0.23
COc1ccc(OC)c(C(c2nnnn2Cc2ccco2)N2CCN(C)CC2)c1 (stereo not drawn),0.6,-0.183,.,0.09,9.1,0.495
O=C(CCCOc1ccc(Cl)cc1Cl)N1CCCc2ccccc21,74.8*,-1.7,-36.2,0.73,1.4,-0.601
Cc1cccc2cc(CN(CCN3CCOCC3)C(=O)Nc3ccccc3F)c(=O)[nH]c12,9.6,0.609,-25.8,-0.14,-1.6,-0.377
CCNC(=S)N/N=C/c1cc(C)ccc1C,19.1,.,-53.1,-0.03,-5.7,3.18
O=C(CC1S/C(=N\S(=O)(=O)c2ccccc2)N(c2ccccc2)C1=O)Nc1ccc(F)cc1 (stereo not drawn),-18.5,-3.19,-81.8,.,-6.8,-1.17
COCCCNCCCOc1ccc(C(C)(C)c2ccccc2)cc1,44.7,.,-13.5,0.34,99.2*,1.43
Cc1ccc(C(=O)NNc2cc(N3CCCC3)nc(N3CCCC3)n2)cc1,21.2,.,23.1,.,100.4*,.
CCCCC(=O)Nc1ccc2c(c1)nc1n2CCSC1,4.8,-0.249,.,3.16*,-4.4,.
CC(=C/c1ccccc1)/C=N/NC(=O)CSc1nc(C)cc(C)n1,-6.7,.,.,.,-6.0,0.0287
Cc1cc(NCCN2CCOCC2)n2nc(C)c(-c3ccccc3)c2n1,-6.1,0.448,-343.8,-0.46,0.0,0.13
COC(=O)[C@@]1(Cc2ccc(OC)cc2)[C@@H]2C(=CC(=O)[C@H]2CC(=O)C(=O)N2CCCC2)CN1C(=O)c1ccccc1,-9.0,-1.66,40.0,2.35,100.3*,-0.862
O=C(/C=C/c1ccco1)Nc1cccc(NC(=O)/C=C/c2ccco2)n1,59.5*,.,14.8,-0.72,64.1*,-1.51
S=C(Nc1ccccc1)N1CCN(C2CCCCC2)CC1,-1.0,.,-3.6,-0.74,88.3*,.
NC(=O)CC(NC(=O)Cc1ccc(Br)cc1)c1ccc(NC2CCC2)c([N+](=O)[O-])c1 (stereo not drawn),.,.,.,0.31,.,0.232
COc1ccc(N(CC(=O)Nc2cc(C(=O)O)ccc2C)S(=O)(=O)c2c(C)noc2C)cc1,9.2,0.826,.,-0.33,-6.1,.
COc1ccc(C(c2nnnn2Cc2ccccc2)N2CCN(C(=O)c3ccco3)CC2)cc1 (stereo not drawn),2.7,.,.,-1.29,57.7*,-2.51
Nc1c(C(=O)Nc2ccc(Cl)c(Cl)c2)sc2nc(-c3cccnc3)ccc12,6.7,.,-25.9,0.08,58.9*,-0.00553
Cc1ccc(Nc2nc(N)nc(CN3CCC(C)CC3)n2)c(C)c1,-16.4,.,i,.,61.8*,-0.189
SMILES,WT yeast gro inh,ROMK mod,Insulin prom inh,Insulin prom up,L major viab,KCC2 mod
CC(NC(=O)c1ccc2c(c1)OCCO2)C(=O)O (stereo not drawn),5.1,.,-90.0,0.02,3.5,0.444
CCn1c(/C(C#N)=C(\O)CCc2ccccc2)nc2ccccc21,-8.9,.,66.7,-0.03,-4.6,.
COc1ccc(CCN2C(=O)NC(NC(=O)CC(C)C)(C(F)(F)F)C2=O)cc1OC (stereo not drawn),-3.4,0.78,7.4,0.72,45.3,0.708
COc1c(C)cc(C(=O)C2CCCN(Cc3ccc(Oc4ncccn4)cc3)C2)cc1C (stereo not drawn),-2.8,-0.181,.,-1.5,82.1*,0.285
O=S(=O)(c1ccccc1)N1CCC(O)(CSc2ccc(Cl)cc2)CC1,-8.6,.,-57.1,.,1.3,.
c1ccc(-c2ccccc2OCc2nnc3n2CCC3)cc1,4.2,-0.473,.,-0.12,-4.6,-1.47
Cc1onc(-c2c(F)cccc2Cl)c1C(=O)OCC(=O)c1c(N)n(C)c(=O)n(C)c1=O,-10.0,0.751,.,-0.72,76.5*,-1.08
